Results from PubChem BioAssay AID1159580 (chemical genetic matrix, 2015).
Screen size: about 5,500 compounds; about 2,000 (36%) were called active. About 18% were inconclusive and are not listed. No stated cut-off is given here; in the data, active means normalized growth mostly below about 0.91 (no sharp cut-off); inconclusive means no clear call, values can overlap the other calls; inactive means mostly above about 0.92. The list shows a part of the results.

Experiment: chemical genetic growth profiling, strain panel (AID 1159580);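 further: tested at 20 µM; growth read once vehicle control cultures reached saturation at 30 °C; 1 = growth at the plate median or of vehicle wells; lower values mean less growth of the strain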
Details: S. cerevisiae deletion strains, growth OD
[1] = locus YAL013W, strain DEP1, active compounds read low
[2] = locus YAL040C, strain CLN3, active compounds read low
[3] = locus YCL061C, strain MRC1 (second series), active compounds read low
[4] = locus YDR363W, strain ESC2, active compounds read low
[5] = locus YER002W, strain NOP16, active compounds read low
[6] = locus YNL175C, strain NOP13, active compounds read low
[7] = locus YNL197C, strain WHI3, active compounds read low
[8] = locus YNL224C, strain SQS1, active compounds read low
[9] = locus YOR083W, strain WHI5 (second series), active compounds read low

Measured: normalized growth

CCC(CO)NC(=O)C1C=C2c3cccc4[nH]cc(c34)CC2N(C)C1 (stereo unspecified)
inactive: [1] 0.986 | [2] 0.999 | [3] 1 | [4] 0.991 | [5] 0.99 | locus YGR078C, strain PAC10, active compounds read low 0.977 | locus YNL128W, strain TEP1, active compounds read low 0.997 | locus YNL153C, strain GIM3, active compounds read low 1.02 | [6] 0.996 | [7] 0.978 | [8] 0.995 | [9] 0.996

O=C1CCC(c2ccc(-n3ccnc3)cc2)=NN1
inactive: [1] 0.984 | [2] 0.943 | [3] 1 | [4] 1 | [5] 1.01 | locus YMR263W, strain SAP30, active compounds read low 1 | locus YMR307W, strain GAS1, active compounds read low 1.05 | [6] 0.987 | [7] 0.979 | [8] 0.994 | [9] 0.994

N[C@@H](COP(=O)(O)O)C(=O)O
inactive: [2] 0.991 | [3] 0.989 | locus YDR150W, strain NUM1, active compounds read low 1.01 | [4] 1.01 | [5] 1 | locus YJR075W, strain HOC1, active compounds read low 0.984 | [6] 1.01 | [7] 0.984 | [8] 0.992 | locus YNL322C, strain KRE1, active compounds read low 1.01 | [9] 1.01 | locus YPL055C, strain LGE1, active compounds read low 1.01 | locus YPL241C, strain CIN2, active compounds read low 0.997
